Measured values as given in PubChem BioAssay AID1159580 (chemical genetic matrix, 2015).
About 2,000 (36%) of roughly 5,500 compounds were called active. About 18% were inconclusive and are not listed. Cut-off read from the data, not from the text of the source: active = normalized growth mostly below about 0.91 (no sharp cut-off); inconclusive = no clear call, values can overlap the other calls; inactive = mostly above about 0.92. Some of the results follow.

Assay: chemical genetic growth profiling, strain panel (AID 1159580);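 note: tested at 20 µM; growth read once vehicle control cultures reached saturation at 30 °C; 1 = growth at the plate median or of vehicle wells; lower values mean less growth of the strain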
Conditions: growth OD

Measured: normalized growth

COC(=O)CCC(C)[C@H]1CCC2C3C(C[C@H](O)[C@@]21C)[C@@]1(C)CC[C@@H](O)C[C@H]1C[C@H]3O (stereo not given in full)
inactive: S. cerevisiae deletion strains, locus YJR075W, strain HOC1, active compounds read low 0.986 | S. cerevisiae deletion strains, locus YKL009W, strain mrt4, active compounds read low 1.02 | S. cerevisiae deletion strains, locus YKL068W, active compounds read low 1 | S. cerevisiae deletion strains, locus YKL085W, strain MDH1 (second series), active compounds read low 1.01 | S. cerevisiae deletion strains, locus YKL085W, strain MDH1, active compounds read low 1.01 | S. cerevisiae deletion strains, locus YKL160W, strain elf1, active compounds read low 1.03 | S. cerevisiae deletion strains, locus YKR001C, strain vps1, active compounds read low 1 | S. cerevisiae deletion strains, locus YKR026C, strain gcn3, active compounds read low 1.03 | S. cerevisiae deletion strains, locus YKR091W, strain srl3, active compounds read low 1.01 | S. cerevisiae deletion strains, locus YLL001W, strain dnm1, active compounds read low 1.03 | S. cerevisiae deletion strains, locus YLL026W, active compounds read low 1.01 | S. cerevisiae deletion strains, locus YLL041C, strain sdh2, active compounds read low 1.01 | S. cerevisiae deletion strains, locus YLR027C, strain aat2, active compounds read low 1.01 | S. cerevisiae deletion strains, locus YLR039C, strain RIC1, active compounds read low 1.13 | S. cerevisiae deletion strains, locus YLR058C, strain SHM2, active compounds read low 1.01 | S. cerevisiae deletion strains, locus YLR102C, strain apc9, active compounds read low 1.03 | S. cerevisiae deletion strains, locus YLR113W, strain HOG1, active compounds read low 0.975 | S. cerevisiae deletion strains, locus YLR221C, strain rsa3, active compounds read low 1.02 | S. cerevisiae deletion strains, locus YLR258W, strain gsy2, active compounds read low 1.03 | S. cerevisiae deletion strains, locus YLR262C, strain YPT6 (second series), active compounds read low 1.02 | S. cerevisiae deletion strains, locus YLR262C, strain YPT6, active compounds read low 1.09 | S. cerevisiae deletion strains, locus YLR268W, strain sec22, active compounds read low 1.01 | S. cerevisiae deletion strains, locus YLR320W, strain mms22, active compounds read low 1.04 | S. cerevisiae deletion strains, locus YLR330W, strain CHS5, active compounds read low 1.01 | S. cerevisiae deletion strains, locus YLR342W, strain FKS1 (second series), active compounds read low 1.02 | S. cerevisiae deletion strains, locus YLR342W, strain FKS1, active compounds read low 1.01 | S. cerevisiae deletion strains, locus YLR357W, strain rsc2, active compounds read low 1.03 | S. cerevisiae deletion strains, locus YLR370C, strain arc18, active compounds read low 1.01 | S. cerevisiae deletion strains, locus YLR371W, strain rom2, active compounds read low 1.02 | S. cerevisiae deletion strains, locus YLR384C, strain iki3, active compounds read low 1 | S. cerevisiae deletion strains, locus YLR418C, strain cdc73, active compounds read low 0.932 | S. cerevisiae deletion strains, locus YML016C, strain PPZ1, active compounds read low 1.04 | S. cerevisiae deletion strains, locus YML032C, strain rad52, active compounds read low 1.01 | S. cerevisiae deletion strains, locus YML120C, strain ndi1, active compounds read low 1.02 | S. cerevisiae deletion strains, locus YML124C, strain tub3, active compounds read low 1.02 | S. cerevisiae deletion strains, locus YMR058W, strain fet3, active compounds read low 1.02 | S. cerevisiae deletion strains, locus YMR078C, strain ctf18, active compounds read low 1.04 | S. cerevisiae deletion strains, locus YMR125W, strain sto1, active compounds read low 1.03 | S. cerevisiae deletion strains, locus YMR129W, active compounds read low 1.01 | S. cerevisiae deletion strains, locus YMR205C, strain PFK2, active compounds read low 1.02 | S. cerevisiae deletion strains, locus YMR223W, strain ubp8, active compounds read low 0.996 | S. cerevisiae deletion strains, locus YMR231W, strain pep5, active compounds read low 1.01 | S. cerevisiae deletion strains, locus YMR263W, strain SAP30, active compounds read low 1.01 | S. cerevisiae deletion strains, locus YMR307W, strain GAS1, active compounds read low 0.86 | S. cerevisiae deletion strains, locus YNL067W, strain RPL9B, active compounds read low 1 | S. cerevisiae deletion strains, locus YNL071W, strain lat1, active compounds read low 1.01 | S. cerevisiae deletion strains, locus YNL128W, strain TEP1, active compounds read low 1.02 | S. cerevisiae deletion strains, locus YNL153C, strain GIM3, active compounds read low 0.988 | S. cerevisiae deletion strains, locus YNL183C, strain NPR1, active compounds read low 0.955 | S. cerevisiae deletion strains, locus YNL209W, strain ssb2, active compounds read low 1.02 | S. cerevisiae deletion strains, locus YNL233W, strain BNI4, active compounds read low 0.957 | S. cerevisiae deletion strains, locus YNL248C, strain rpa49, active compounds read low 1.04 | S. cerevisiae deletion strains, locus YNL250W, strain rad50, active compounds read low 1.01 | S. cerevisiae deletion strains, locus YNL271C, strain bni1, active compounds read low 1.02 | S. cerevisiae deletion strains, locus YNL298W, strain CLA4, active compounds read low 0.993 | S. cerevisiae deletion strains, locus YNL307C, strain MCK1, active compounds read low 1.03 | S. cerevisiae deletion strains, locus YNL322C, strain KRE1 (second series), active compounds read low 1.03 | S. cerevisiae deletion strains, locus YNL322C, strain KRE1, active compounds read low 1.02 | S. cerevisiae deletion strains, locus YNR049C, strain mso1, active compounds read low 1.01 | S. cerevisiae deletion strains, locus YNR052C, strain pop2, active compounds read low 1.01 | S. cerevisiae deletion strains, locus YOL006C, strain TOP1, active compounds read low 0.974 | S. cerevisiae deletion strains, locus YOL012C, strain htz1 0.777 | S. cerevisiae deletion strains, locus YOL147C, strain pex11, active compounds read low 1.03 | S. cerevisiae deletion strains, locus YOR001W, strain rrp6, active compounds read low 0.985 | S. cerevisiae deletion strains, locus YOR061W, strain CKA2, active compounds read low 1.04 | S. cerevisiae deletion strains, locus YOR069W, strain VPS5, active compounds read low 1.06 | S. cerevisiae deletion strains, locus YOR070C, strain gyp1, active compounds read low 0.995 | S. cerevisiae deletion strains, locus YOR080W, strain dia2, active compounds read low 1.01 | S. cerevisiae deletion strains, locus YOR083W, strain WHI5, active compounds read low 1.03 | S. cerevisiae deletion strains, locus YOR106W, strain vam3, active compounds read low 1.01 | S. cerevisiae deletion strains, locus YOR136W, strain idh2, active compounds read low 1.02 | S. cerevisiae deletion strains, locus YOR144C, strain elg1, active compounds read low 1.02 | S. cerevisiae deletion strains, locus YOR184W, strain ser1, active compounds read low 0.986 | S. cerevisiae deletion strains, locus YOR231W, strain MKK1, active compounds read low 0.991 | S. cerevisiae deletion strains, locus YOR265W, strain rbl2, active compounds read low 1.01 | S. cerevisiae deletion strains, locus YOR270C, strain vph1, active compounds read low 0.913 | S. cerevisiae deletion strains, locus YOR290C, strain snf2, active compounds read low 0.977 | S. cerevisiae deletion strains, locus YOR316C, strain cot1, active compounds read low 1.03 | S. cerevisiae deletion strains, locus YPL051W, strain arl3, active compounds read low 1.01 | S. cerevisiae deletion strains, locus YPL078C, strain atp4, active compounds read low 1.03 | S. cerevisiae deletion strains, locus YPL106C, strain sse1, active compounds read low 1.05 | S. cerevisiae deletion strains, locus YPL240C, strain hsp82, active compounds read low 1 | S. cerevisiae deletion strains, locus YPL241C, strain CIN2, active compounds read low 1.02 | S. cerevisiae deletion strains, locus YPL256C, strain CLN2, active compounds read low 0.981 | S. cerevisiae deletion strains, locus YPR119W, strain clb2, active compounds read low 1.03 | S. cerevisiae deletion strains, locus YPR141C, strain kar3, active compounds read low 1.03 | S. cerevisiae deletion strains, locus YPR163C, strain tif3, active compounds read low 1.03 | S. cerevisiae deletion strains, locus YPR167C, strain met16, active compounds read low 1.03 | S. cerevisiae deletion strains, strain wtn01, active compounds read low 1.01 | S. cerevisiae strains, strain wild type, active compounds read low 1.02
